High-throughput results as filed in PubChem.
MIN6 prolif = MIN6 beta-cell proliferation induction. AID 2380. MIN6 cells proliferation, ATPlite luminescence, 48 h; cells starved in 0.2% serum; 100% = growth in 10% serum. proliferation, % at 10 µM. 0.29% of 330,000 active;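 active = compounds whose signal lies at least 3.5 SD above the mean of all wells on their plate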;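 also: 0% = DMSO-treated cells in low-serum medium and 100% = 10% serum control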
GRIN3A LBD mod = NR3A (human) ligand-binding domain modulation. NR3A LBD differential scanning fluorimetry, Tm shift; 0% = protein alone, 100% = glycine-bound protein. AID 1259313. Tm shift relative to glycine control, % at 25 µM. 2.5% of 340,000 active;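 active = melting temperature shift of at least 10% of the positive control shift, at one fixed dose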
MPTP block = blocks calcium-induced mitochondrial swelling; inhibition, % at 10 µM; isolated mouse mitochondria, Ca2+ swelling absorbance, 30 min; 1.4% of 360,000 active;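 active = inhibition of 50% or more, scaled per plate between neutral and stimulator controls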;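 also: 0% = DMSO wells given calcium and 100% = 1 mM EGTA wells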
pCIP destab = compounds decreasing mouse p/CIP protein stability; F442A p/CIP-EGFP cells, EGFP fluorescence, 16 h; decrease of EGFP signal, % at 10 µM; 0.01% of 290,000 active; AID 1984;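 active = EGFP signal decrease of at least 30% at 10 µM or well 3 SD below plate mean, unless failing retest; inactive = the rest, including hits failing retest or dose response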
Target sequence (Q05BA5 1-1403): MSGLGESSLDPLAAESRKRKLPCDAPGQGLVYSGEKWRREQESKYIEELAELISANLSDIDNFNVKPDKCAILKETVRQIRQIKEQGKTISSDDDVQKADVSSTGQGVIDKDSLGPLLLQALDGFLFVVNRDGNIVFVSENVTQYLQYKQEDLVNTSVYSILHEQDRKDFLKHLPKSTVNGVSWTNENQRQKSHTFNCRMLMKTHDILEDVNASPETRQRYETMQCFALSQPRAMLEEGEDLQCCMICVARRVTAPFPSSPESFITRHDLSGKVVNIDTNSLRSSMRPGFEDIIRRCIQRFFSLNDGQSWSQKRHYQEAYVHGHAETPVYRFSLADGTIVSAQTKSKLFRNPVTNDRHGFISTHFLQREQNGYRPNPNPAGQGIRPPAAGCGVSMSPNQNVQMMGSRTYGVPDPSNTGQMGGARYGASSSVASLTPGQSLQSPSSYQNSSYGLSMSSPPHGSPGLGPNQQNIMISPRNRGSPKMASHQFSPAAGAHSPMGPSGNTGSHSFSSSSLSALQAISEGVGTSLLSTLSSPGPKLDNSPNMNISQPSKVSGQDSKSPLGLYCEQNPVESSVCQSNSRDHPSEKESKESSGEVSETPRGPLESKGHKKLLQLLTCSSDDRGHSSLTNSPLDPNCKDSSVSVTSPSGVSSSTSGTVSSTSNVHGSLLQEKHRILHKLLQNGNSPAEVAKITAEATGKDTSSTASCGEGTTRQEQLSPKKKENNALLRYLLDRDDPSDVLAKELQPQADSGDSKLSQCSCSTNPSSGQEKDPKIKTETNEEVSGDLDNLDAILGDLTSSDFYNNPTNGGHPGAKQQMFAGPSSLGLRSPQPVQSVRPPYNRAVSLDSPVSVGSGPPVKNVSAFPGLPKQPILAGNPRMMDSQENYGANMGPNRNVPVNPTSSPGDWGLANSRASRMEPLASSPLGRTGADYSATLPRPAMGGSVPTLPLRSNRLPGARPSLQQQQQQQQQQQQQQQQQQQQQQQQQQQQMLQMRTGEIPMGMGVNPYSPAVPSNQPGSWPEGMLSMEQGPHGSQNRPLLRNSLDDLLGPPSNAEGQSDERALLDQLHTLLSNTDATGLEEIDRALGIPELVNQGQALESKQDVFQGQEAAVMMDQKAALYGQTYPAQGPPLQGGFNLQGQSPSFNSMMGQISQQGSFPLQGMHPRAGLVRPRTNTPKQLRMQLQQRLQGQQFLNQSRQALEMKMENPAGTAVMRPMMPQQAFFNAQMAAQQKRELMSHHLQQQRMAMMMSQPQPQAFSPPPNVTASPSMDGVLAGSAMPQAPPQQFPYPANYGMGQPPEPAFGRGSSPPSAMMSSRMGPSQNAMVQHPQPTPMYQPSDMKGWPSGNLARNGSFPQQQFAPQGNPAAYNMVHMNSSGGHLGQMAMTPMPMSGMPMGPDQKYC
FAS-TE inh = FAS thioesterase (human) inhibition; 0.67% of 360,000 active; AID 602261; P49327; inhibition, % at 15 µM; recombinant FAS-TE, OMFH fluorogenic substrate, fluorescence endpoint;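 active = compounds whose normalised, plate-corrected inhibition of enzyme fluorescence in the single-dose primary screen is 50% or more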;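 also: 0% = DMSO with enzyme and 100% = substrate without enzyme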
* marks the source's active call; other numbers are inactive results; . = no result shown. Sampled rows, rich in hits. Any-hit rate of the full collection: about 4.1%.

SMILES	MIN6 prolif	GRIN3A LBD mod	MPTP block	pCIP destab	FAS-TE inh
CCC(C(=O)NC(C)(C)C)N(Cc1ccc(OC)cc1)C(=O)c1snc(C(N)=O)c1N (stereo unspecified)	.	.	0	.	-1
COc1ccc(NS(=O)(=O)c2ccc(O)c(NC(=O)c3cc4c(C)nn(-c5ccc(F)cc5)c4s3)c2)cc1	0	31*	29	4	-7
COc1cccc(C(=O)Nc2ccccc2)c1	2	26*	0	5	3
O=C(Cn1ccc(C(F)(F)F)n1)NNC(=O)c1ccco1	-3	293*	0	.	-7
Cc1ccc2[nH]c3c(c2c1)CCc1cn[nH]c1-3	-2	28*	24	-6	-21
COc1ccc(N2CCN(C(=O)c3ccc4[nH]c(C)c(C)c4c3)CC2)cc1	-1	1	0	2	5
Cn1c(Nc2ccccc2)nc2ccccc21	-2	12*	1	-24	-3
COc1cc(/C=N/Nc2nc(C)nc3c2cnn3-c2ccccc2)ccc1O	.	13*	4	-10	9
CC(=O)Nc1nc(-c2cccs2)cs1	2	1	1	-2	-5
CC1(C(=O)Nc2cccc3c2CCCC3)CCN1C(=O)CCC1CCCC1 (stereo unspecified)	.	.	0	.	17
COc1ccc(Cl)cc1NC(=O)C(C)OC(=O)c1ccc(NS(=O)(=O)c2ccc3[nH]c(=O)[nH]c3c2)cc1 (stereo unspecified)	-4	18*	0	0	22
O=C(/C=C\Nc1ccc2c(c1)OCO2)c1ccccn1	-6	35*	2	-4	-8
CC(=O)Nc1ccc(N2C(=O)c3ccc(C(=O)Nc4nnc(SCc5ccc(F)cc5)s4)cc3C2=O)cc1	-4	10*	4	7	7
N/C(=N\OC(=O)c1ccc(Br)cc1)c1cccc([N+](=O)[O-])c1	-5	7	2	2	25
CCOc1ccccc1C(=O)Nc1ccsc1C(=O)OC	.	14*	2	-1	22
COc1cc2c(cc1NC(=O)C(Cl)Cl)-c1ccc(NC(=O)C(Cl)Cl)cc1C2	.	8	4	.	2
COc1ccc(S(=O)(=O)N/N=C/c2ccc(OCCN3CCOCC3)c(OC)c2)cc1	0	-1	3	-5	-7
Cc1ccc(NS(=O)(=O)c2cc(C(=O)Nc3cccc([N+](=O)[O-])c3)ccc2C)cc1	-5	21*	38	-4	37
CC1(C)CC(=O)C2=C(C1)c1c(ccc3ccccc13)NC2c1ccc(C(=O)O)cc1 (stereo unspecified)	-4	-1	0	0	-2
O=C(N/N=C/c1ccc(O)cc1O)C(=O)N/N=C/c1ccc(O)cc1O	-2	36*	1	4	4
CC(C)n1nnnc1C1c2ccccc2C(=O)N1Cc1cccnc1 (stereo unspecified)	.	.	1	.	-10
COc1ccc(C(=O)COC(=O)c2sc(C)nc2C)cc1Cl	-3	-5	0	.	15
Cn1c(NCCOc2ccccc2Cl)nc2cc(-c3ccc(F)cc3)sc2c1=O	.	.	-1	.	15
COc1ccc(Cl)cc1NC(=O)COC(=O)C1CCCCC1	-2	1	1	.	32
COc1ccc2c(c1)sc1nc(-c3ccccc3)cn12	-4	20*	3	-10	15
SMILES	MIN6 prolif	GRIN3A LBD mod	MPTP block	pCIP destab	FAS-TE inh
CN(CC(=O)N1CCc2ccccc21)S(=O)(=O)c1ccc(Br)s1	-1	15*	1	-5	21
Cc1cc(N/N=C/c2ccccc2O)nc(-c2ccccc2O)n1	-4	25*	6	-18	2
CCN(CC)S(=O)(=O)c1ccc(N2CCCC2)c(NS(=O)(=O)c2ccccc2)c1	-1	16*	1	1	7
Cc1cc(NC(=O)c2sc(Nc3ccc(F)c(Cl)c3)nc2N)no1	-4	23*	-2	0	0
Cc1ccccc1S(=O)(=O)NC(=O)C1(C)CCN1C(=O)CC1CCCCC1 (stereo unspecified)	.	.	-1	.	-8
O=C(CNC(c1ccccc1)c1ccccc1)Nc1ccccc1F	-3	1	0	9	6
COc1ccc(NS(=O)(=O)c2ccc(N3CCCCC3)c(NC(=O)C(C)NC(N)=O)c2)cc1 (stereo unspecified)	0	4	0	.	-2
COc1ccc(C2CC(c3ccc(Cl)cc3)=NN2C(=O)c2cccc([N+](=O)[O-])c2)cc1 (stereo unspecified)	-2	-2	2	-5	29
Cc1cccc(N2CCN(C(=O)CN3C(=O)C4CC=CCC4C3=O)CC2)c1C (stereo unspecified)	-5	-2	-1	1	-1
Cc1cc(C)c(OCC(=O)OCC(=O)NNC(=O)c2ccccc2F)c(C)c1	2	-1	-3	.	-6
CCCCCn1c(NC(=O)c2ccco2)c(S(=O)(=O)c2ccc(C)cc2)c2nc3ccccc3nc21	-4	15*	40	-9	21
O=[N+]([O-])c1ccc(S(=O)(=O)Nc2cccc(-c3ccc(N4CCOCC4)nn3)c2)cc1	-4	72*	-1	.	17
CC(c1ccco1)N(C(=O)c1cc(Cl)cc(Cl)c1)c1ccccn1 (stereo unspecified)	0.0*	1	-3	0	9
CCCS(=O)(=O)NC(=O)C1(C)CCCN(C(=O)c2ccc3c(c2)OCO3)C1 (stereo unspecified)	.	.	-1	.	-9
CC(C)c1nc(SCC(=O)Nc2ccc([N+](=O)[O-])cc2Br)n[nH]1	-2	11*	19	3	13
CC1(C(=O)NS(=O)(=O)c2ccc(C#N)cc2)CCN1C(=O)Cc1cc(F)ccc1F (stereo unspecified)	.	.	-1	.	-6
CCC/C=C(\CCC)C(NC(=O)c1ccc(C(=O)OC)cc1)c1ccc(C(=O)OC)cc1 (stereo unspecified)	-6	3	.	.	.
O=C(O)c1cn(Cc2ccccc2Cl)c2ccc(S(=O)(=O)N3CCOCC3)cc2c1=O	3	-2	0	-11	-4
CCCCCN(C(=O)CCC(=O)OCC(=O)N(C)Cc1ccccc1C)c1c(N)n(CCCC)c(=O)[nH]c1=O	-2	-2	-1	.	0
O=C(NN1C(=O)/C(=C/c2ccc(O)cc2)SC1=S)c1ccccc1O	-2	16*	3	-131	-15
O=C(CSc1nc(-c2ccc(Cl)cc2)[nH]c(=O)n1)Nc1cccc(Cl)c1	-4	12*	38	-8	44
CCCc1cc(=O)[nH]c(SCC(=O)Nc2cc(S(=O)(=O)N3CCCCC3)ccc2Cl)n1	.	-5	2	.	-1
Cc1ccc(C(=O)Nc2ccc(S(=O)(=O)N3CCCC3)cc2)s1	0	24*	3	4	5
COc1ccc(C(=O)NC(=S)Nc2ccc(NC(=O)c3ccco3)cc2)cc1[N+](=O)[O-]	0	30*	1	-3	-2
COc1ccc(NC(=S)NNc2ccc(S(=O)(=O)Nc3ccccc3C(=O)O)cc2[N+](=O)[O-])cc1	-5	16*	3	-2	5
CC(C)C(=O)N1CCC1(C)C(=O)NCc1ccc(F)cc1Cl (stereo unspecified)	.	.	-1	.	-8
Cc1cccc(NC(=S)/N=C(\N)Nc2nc(C)c3cc(C)ccc3n2)c1	-5	20*	4	-5	36
Cc1cc(C)c(-c2cc(NC(=O)COC(=O)c3ccc(NC(=O)CC#N)cc3)n(-c3ccccc3)n2)cc1C	-1	27*	-2	.	22
CC(=O)N1CCN(C(=O)c2ccc(S(=O)(=O)Nc3cccc(C(F)(F)F)c3)cc2)CC1	-3	.	-2	.	-3
